G9a inh = G9a (human) methyltransferase inhibition | Q96KQ7 | G9a H3K9 monomethylation, AlphaScreen, 2 h | Potency, µM (highest dose often 102 µM), for inactives: top-dose activity, negative = inhibition, usual class: inhibitors | 8.8% of 350,000 active; also: % is scaled to controls: 0 for no effect and ±100 for the full control effect; nearly all actives have a fitted effect of over 75% in size
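AlphaScreen read-out: biotin-H3K9 peptide (500 nM) methylation by 20 nM enzyme with 20 uM SAM, 2 h at room temperature after 15 min compound preincubation; anti-monomethyl H3K9 antibody plus donor/acceptor beads, 10 min dark.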
JMJD2A Tudor inh = blocks the human JMJD2A Tudor domain; O75164; AlphaScreen JMJD2A-Tudor / H3K4me3 peptide binding; Potency, µM (doses to about 114 µM), for the others: top-dose activity change, negative = inhibition, actives largely listed as inhibitors; 4.4% of 390,000 active; also: % is scaled to controls: 0 for no effect and ±100 for the full control effect; nearly all actives have a fitted effect of over 50% in size
L3MBTL1 block = blocks human L3MBTL1 | Q9Y468 | AlphaScreen L3MBTL1–H3K9me1 peptide binding | Potency, µM (titrated, usually from 57.1 µM), without a hit: top-dose activity, negative = inhibition, hits mostly inhibitors | 0.66% of 230,000 active | AID 485360; also: % is scaled to controls: 0 for no effect and ±100 for the full control effect; nearly all actives have a fitted effect of over 60% in size
Target sequence (Q9Y468 whole entry, looked up): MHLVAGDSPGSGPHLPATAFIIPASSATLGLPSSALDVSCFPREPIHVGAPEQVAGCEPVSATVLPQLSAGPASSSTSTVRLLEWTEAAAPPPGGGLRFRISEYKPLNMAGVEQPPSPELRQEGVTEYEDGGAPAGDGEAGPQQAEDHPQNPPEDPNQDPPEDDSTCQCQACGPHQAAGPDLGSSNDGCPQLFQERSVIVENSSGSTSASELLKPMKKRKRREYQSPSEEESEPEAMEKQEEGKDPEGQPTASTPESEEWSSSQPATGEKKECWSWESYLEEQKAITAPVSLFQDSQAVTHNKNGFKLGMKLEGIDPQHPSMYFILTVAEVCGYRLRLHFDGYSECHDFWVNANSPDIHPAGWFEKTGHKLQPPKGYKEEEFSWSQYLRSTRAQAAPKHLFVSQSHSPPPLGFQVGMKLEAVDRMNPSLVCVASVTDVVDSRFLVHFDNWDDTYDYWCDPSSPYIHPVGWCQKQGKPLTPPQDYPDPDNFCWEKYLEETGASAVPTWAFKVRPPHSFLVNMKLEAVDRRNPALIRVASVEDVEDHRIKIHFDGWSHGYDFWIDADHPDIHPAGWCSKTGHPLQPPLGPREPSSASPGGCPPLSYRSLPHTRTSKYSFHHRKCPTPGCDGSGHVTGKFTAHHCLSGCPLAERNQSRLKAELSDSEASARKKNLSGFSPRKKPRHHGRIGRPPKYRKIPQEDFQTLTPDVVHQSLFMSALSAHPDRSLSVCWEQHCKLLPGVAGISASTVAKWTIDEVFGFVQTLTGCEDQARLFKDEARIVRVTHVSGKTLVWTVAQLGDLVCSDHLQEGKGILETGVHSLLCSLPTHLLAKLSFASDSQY
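AlphaScreen proximity signal between nickel-chelate acceptor and streptavidin donor beads (final 10 ug/mL) reports binding of 50 nM L3MBTL1 to 75 nM biotin-H3 K9me1 peptide; complex incubated with compounds 30 min at room temperature; cefsulodin titration as control.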
Sfp inh = Sfp phosphopantetheinyl transferase inhibition | Biochemical Sfp PPTase activity, qHTS | 3.5% of 310,000 active | AID 1490 | Potency, µM, for the others: largest response in the series, negative = inhibition, actives largely listed as inhibitors;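 also: the enzyme is Sfp with the accession as filed and its product quenches rhodamine fluorescence; 0% = enzyme reaction without inhibitor and -100% = no enzyme wells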
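Fluorescence-quenching assay: 15 nM Sfp-PPTase preincubated 15 min at room temperature with compound, then 5 uM rhodamine-CoA and 12.5 uM BHQ-2-labelled YbbR peptide added. Fluorescence (ex 525/em 598 nm) read at start and after 30 min; difference gives rate.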
HP1b chromo inh = HP1-beta chromodomain-methylated histone interaction inhibition; P83916; 0.56% of 390,000 active; Potency, µM (top dose mostly 114 µM), for the others: at the top dose activity change, negative = inhibition, usual class: inhibitors; AlphaScreen HP1-beta / biotin-H3K9me3 peptide binding; also: nearly all actives have a fitted effect of over 70% in size
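Compound inhibition of the preformed complex between 50 nM HP1-beta and 50 nM biotinylated H3K9me3 peptide was read by AlphaScreen. Buffer was PBS pH 7.4 with 0.01% Tween-20. Incubations ran 30 min at room temperature, with 10 ug/mL donor/acceptor beads.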
BAZ2B inh = blocks human BAZ2B; AlphaScreen BAZ2B-H3K14Ac peptide displacement; 4.4% of 360,000 active; Q9UIF8; Potency, µM (doses to about 114 µM), without a hit: at the top dose activity change, negative = inhibition, most hits filed as inhibitors; also: % is scaled to controls: 0 for no effect and ±100 for the full control effect; nearly all actives have a fitted effect of over 60% in size
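BAZ2B (50 nM) with biotin-H3(5-23)K14Ac peptide (50 nM) in PBS pH 7.4, 0.01% Tween-20, preformed 30 min, then compound 30 min at room temperature; top concentration 110uM. AlphaScreen streptavidin donor/nickel chelate acceptor beads (10 ug/mL final), 20 min dark, signal read.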
The depositor's hits bear a star; ! = a repeat was not active; [ ] = remark or other dose. Rows were chosen to be rich in hits. Some 12% of all compounds tested hit in one or more screens of this group. Calls follow the shape of the dose curve; as a rule, active = well fitted curve in the direction sought with a large enough effect; inconclusive = small, poorly fitted or top-dose-only effect, or another doubt; inactive = no such curve, though single readings can be large; an effect the other way counts as inactive or inconclusive. Potency is read from the fitted curve at half-maximal effect.

Screening CC(C)C(=O)Nc1ccc(NC(=O)c2ccco2)cn1 returned G9a inh 35.5µM*, JMJD2A Tudor inh -7.2%, L3MBTL1 block -2.6%, Sfp inh 2.4%, HP1b chromo inh 52.9% and BAZ2B inh inconclusive.
`COc1ccccc1NC(=O)CSc1nnnn1-c1ccccc1F` gave G9a inh -7.0%[0.501 µM], JMJD2A Tudor inh -9.0%, L3MBTL1 block -0.7%[2.29 µM], Sfp inh 39.8µM*, HP1b chromo inh -8.8% and BAZ2B inh 8.4%.
For CCOC(=O)c1c(C)[nH]c(N=Nc2cccc(OC)c2)c1C the results were G9a inh 31.6µM*, JMJD2A Tudor inh 28.2µM*, L3MBTL1 block -11.9%, Sfp inh inconclusive, HP1b chromo inh 50.1µM* and BAZ2B inh 22.4µM*.
`CCN(CC)c1nc(N)c2c(N)nc3c(c2c1C#N)CC(c1ccccc1)O3` (stereo not drawn) gave G9a inh 37.1%[59 µM], JMJD2A Tudor inh -14.9%, L3MBTL1 block -1.8%, Sfp inh -9.3%, HP1b chromo inh 36.9% and BAZ2B inh 15.9%.
`Cc1cc(C)c2c(C)c(C(=O)N3CCC(c4nc5ccccc5s4)CC3)oc2c1` gave G9a inh -2.2%[59 µM], JMJD2A Tudor inh -7.0%, HP1b chromo inh -34.0% and BAZ2B inh -7.7%.
For O=C(Nc1cccc(C(F)(F)F)c1)c1ccc2nc(-c3ccco3)c(-c3ccco3)nc2c1 the results were G9a inh inconclusive, JMJD2A Tudor inh 20µM*, Sfp inh 28.2µM*, HP1b chromo inh -91.8% and BAZ2B inh 50.1µM*.
For COc1ccc(C)cc1NC(=O)c1cc2c(s1)-c1ccccc1SC2 the results were G9a inh 79.0%[59 µM], JMJD2A Tudor inh 53.0%, HP1b chromo inh 94.2% and BAZ2B inh 23.2%.
For COC(=O)c1c[nH]n2c(=O)cc(CCl)nc12 the results were G9a inh 18.9%[59 µM], JMJD2A Tudor inh 79.4µM*, L3MBTL1 block -8.8%, Sfp inh -0.4%, HP1b chromo inh 24.4% and BAZ2B inh inconclusive.
Screening O=C(COC(=O)c1ccc([N+](=O)[O-])s1)NC(=O)NCc1ccccc1 returned G9a inh -29.2%, JMJD2A Tudor inh -33.3%, L3MBTL1 block 11.2µM*, Sfp inh -6.6%, HP1b chromo inh 4.2% and BAZ2B inh -15.2%.
Screening Cc1cccc(-n2c(C)cc(/C=C3/C(=N)N4C(c5ccccc5)=CSC4=NC3=O)c2C)c1 returned G9a inh -5.9%[59 µM], JMJD2A Tudor inh -26.4%, L3MBTL1 block 2.6%, Sfp inh 12.7%, HP1b chromo inh 8.4% and BAZ2B inh 1.8%.
Screening O=C(CSc1nc(-c2ccccc2)no1)N1CCCCC1 returned G9a inh 17.9%[59 µM], JMJD2A Tudor inh 14.0%, HP1b chromo inh 41.7% and BAZ2B inh 17.9%.
For COc1ccc(CC(=O)NCc2n[nH]c(=S)n2-c2ccc(F)cc2)cc1 the results were G9a inh -35.7%[12.7 µM], JMJD2A Tudor inh 50.1µM*, L3MBTL1 block 2.3%, Sfp inh 9.0%, HP1b chromo inh 31.2% and BAZ2B inh -17.6%.
Screening Cc1ccc(S(=O)(=O)NC(Cc2ccc(Cl)cc2)C(=O)O)cc1 (stereo not drawn) returned G9a inh 16.5%, JMJD2A Tudor inh -6.0%, Sfp inh 11.1%, HP1b chromo inh 33.4% and BAZ2B inh -0.6%.
O=c1[nH]cnc2c1ncn2C1OC(CO)C(O)C1O (stereo not drawn) was read as G9a inh 23.1%[59 µM], JMJD2A Tudor inh -7.6%, Sfp inh inconclusive and HP1b chromo inh 3.1%.
Screening CC1CCCCC1NC(=O)CNC(=O)c1cccs1 (stereo not drawn) returned G9a inh 14.1µM*, JMJD2A Tudor inh 12.4%, L3MBTL1 block -3.6%, HP1b chromo inh 19.7% and BAZ2B inh -1.0%.
`O=C(O)c1ccccn1` gave G9a inh 0.562µM*!, JMJD2A Tudor inh 3.98µM*, L3MBTL1 block 14.1µM*, Sfp inh 25.1µM*, HP1b chromo inh 27.1% and BAZ2B inh 2.82µM*.
`O=c1cc(NCCc2ccccc2)c2ccccc2o1` gave G9a inh 2.5%, JMJD2A Tudor inh 50.1µM*, L3MBTL1 block 10.2%, Sfp inh -0.7%, HP1b chromo inh 4.6% and BAZ2B inh 1.5%.
For Cc1ccc2[nH]c(C(=O)N/N=C/c3ccccc3O)c(C)c2c1 the results were G9a inh 13.8%, JMJD2A Tudor inh -21.0%, Sfp inh 21.2%, HP1b chromo inh 25.6% and BAZ2B inh -10.1%.
Screening CC1CN(S(=O)(=O)c2ccc(C(=O)Nc3nnc(-c4ccco4)o3)cc2)CC(C)O1 (stereo not drawn) returned G9a inh inconclusive, JMJD2A Tudor inh -25.9%, Sfp inh 19.4%, HP1b chromo inh 50.8% and BAZ2B inh inconclusive.
`CC(C)(C)C1=CC(=Nc2ccccc2N)C=C(C(C)(C)C)C1=O` gave G9a inh 29.1%[59 µM], JMJD2A Tudor inh 3.98µM*, L3MBTL1 block 1.8%, Sfp inh 22.5%, HP1b chromo inh 4.47µM* and BAZ2B inh 3.7%.
Screening CCN(CC)S(=O)(=O)c1ccc(NC(=O)CNC2CCCCC2)cc1 returned G9a inh 25.1µM*, JMJD2A Tudor inh 5.62µM*, Sfp inh -22.7%, HP1b chromo inh inconclusive and BAZ2B inh 79.4µM*.
`Cc1onc(-c2c(F)cccc2Cl)c1C(=O)NC1C(=O)N2C1SC(C)(C)C2C(=O)O` (stereo not drawn) gave G9a inh 23.4%[59 µM] and Sfp inh -20.6%.
COCCCn1c(SCC(=O)Nc2ccc(NC(C)=O)cc2)nc2sc3c(c2c1=O)CCC3 was read as G9a inh 44.7µM*, JMJD2A Tudor inh -14.0%, Sfp inh -1.0%, HP1b chromo inh 0.1% and BAZ2B inh -14.2%.
CC1CN(S(=O)(=O)c2ccc(C(=O)N(CCCN(C)C)c3nc4cc5c(cc4s3)OCCO5)cc2)CC(C)O1 (stereo not drawn) was read as G9a inh 50.1µM*, JMJD2A Tudor inh -35.9%, L3MBTL1 block -8.8%, HP1b chromo inh 4.1% and BAZ2B inh -5.4%.
OCCN(Cc1ccccc1)CC(O)COc1ccc(-c2ccccc2)cc1 (stereo not drawn) was read as G9a inh -7.9%[12.7 µM], JMJD2A Tudor inh -34.4%, L3MBTL1 block -7.3%, Sfp inh 50.1µM*, HP1b chromo inh 45.2% and BAZ2B inh inconclusive.
Cc1cc(=O)[nH]c2nnc(SCCC(C)C)n12 was read as G9a inh 10.0%[59 µM], JMJD2A Tudor inh 0.3%, HP1b chromo inh 30.6% and BAZ2B inh -0.2%.
Screening C#CCOCCOCCOCCNc1nc(N2CCN(C(=O)CCCCCCCCCCNC(=O)Cn3cc(C[C@@H](C)O)nn3)CC2)nc(N2CCN(C(=O)CCCCCCCCCCNC(=O)[C@@H](CCSC)n3cc(CCO)nn3)CC2)n1 returned G9a inh 1.2%[2.33 µM], JMJD2A Tudor inh -25.2%, L3MBTL1 block 2.2%, HP1b chromo inh 33.4% and BAZ2B inh 3.7%.
